PMC7862700, “An all-to-all approach to the identification of sequence-specific readers for epigenetic DNA modifications on cytosine”

How the values were obtained:
Experiment in all cases: DAPPL (digital affinity profiling via proximity ligation, sequencing); 10 mM Tris-HCl pH 7.5, 50 mM NaCl, 1 mM DTT, 4% glycerol, room temperature, 30 min; GST-TFs on glutathione beads, 16-mer random dsDNA library, 0.1% formaldehyde crosslink after washing; high values mean tight binding
FEV = biological target: T1, FEV (Homo sapiens, UniProt Q99581 1-238); conditions: protein: recombinant; tags: N-terminal GST; dsDNA, one strand shown
T1 sequence: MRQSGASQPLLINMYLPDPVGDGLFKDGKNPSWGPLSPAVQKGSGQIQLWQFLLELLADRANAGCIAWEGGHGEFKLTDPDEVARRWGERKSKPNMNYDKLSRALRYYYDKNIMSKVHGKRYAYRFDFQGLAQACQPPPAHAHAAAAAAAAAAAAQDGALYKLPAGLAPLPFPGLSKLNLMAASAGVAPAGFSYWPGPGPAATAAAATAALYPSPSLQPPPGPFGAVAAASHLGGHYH
Procedure, shortened: (§1)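 Yeast served to express human transcription factors as GST fusions, which were then captured on glutathione beads and labelled with DNA barcodes. Pooled with a tag-only sample, they were incubated with 200 nmole of a 16-mer random double-stranded DNA library for 30 min at room temperature in Tris/NaCl/DTT/glycerol buffer, washed, crosslinked with 0.1% formaldehyde, ligated by proximity, amplified by PCR and sequenced. Dividing each hexamer's read frequency for a factor by its frequency for the tag-only sample gives the binding signal.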

ETV5 = ETV5 (Homo sapiens, UniProt P41161 1-510); conditions: protein: recombinant; tags: N-terminal GST; dsDNA, one strand shown
Procedure, shortened: as §1

HSF1 = HSF1 (Homo sapiens, UniProt Q00613 1-529); conditions: protein: recombinant; tags: N-terminal GST; chain copies: 3; dsDNA, one strand shown
Procedure, shortened: as §1

SPIC = biological target: T2, SPIC (Homo sapiens, UniProt Q8N5J4 1-248); conditions: protein: recombinant; tags: N-terminal GST; dsDNA, one strand shown
T2 sequence: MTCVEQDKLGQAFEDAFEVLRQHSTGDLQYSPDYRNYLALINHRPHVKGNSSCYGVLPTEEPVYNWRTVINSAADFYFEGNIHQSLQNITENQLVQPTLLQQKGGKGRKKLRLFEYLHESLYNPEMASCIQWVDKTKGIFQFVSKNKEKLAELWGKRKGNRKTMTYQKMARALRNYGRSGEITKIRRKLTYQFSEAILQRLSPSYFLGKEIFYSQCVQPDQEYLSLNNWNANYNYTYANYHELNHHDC
Procedure, shortened: as §1

ELF4 = ELF4 (Homo sapiens, UniProt Q99607 1-663); conditions: protein: recombinant; tags: N-terminal GST; dsDNA, one strand shown
Procedure, shortened: as §1

ELK4 = biological target: T3, ELK4 (Homo sapiens, UniProt P28324-2 1-405); conditions: protein: recombinant; tags: N-terminal GST; dsDNA, one strand shown
T3 sequence: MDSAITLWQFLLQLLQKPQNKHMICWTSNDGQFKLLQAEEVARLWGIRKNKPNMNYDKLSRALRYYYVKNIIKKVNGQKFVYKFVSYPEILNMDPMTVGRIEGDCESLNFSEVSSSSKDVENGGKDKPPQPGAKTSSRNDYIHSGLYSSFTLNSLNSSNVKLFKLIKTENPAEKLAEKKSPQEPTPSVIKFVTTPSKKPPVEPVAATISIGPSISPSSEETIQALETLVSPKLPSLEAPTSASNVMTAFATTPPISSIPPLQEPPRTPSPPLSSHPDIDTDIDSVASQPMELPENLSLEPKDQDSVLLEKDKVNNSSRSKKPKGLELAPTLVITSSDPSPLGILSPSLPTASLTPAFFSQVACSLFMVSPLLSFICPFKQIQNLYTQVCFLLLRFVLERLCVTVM
Procedure, shortened: as §1

ETV2 = biological target: T4, ETV2 (Homo sapiens, UniProt O00321 1-342); conditions: protein: recombinant; tags: N-terminal GST; dsDNA, one strand shown
T4 sequence: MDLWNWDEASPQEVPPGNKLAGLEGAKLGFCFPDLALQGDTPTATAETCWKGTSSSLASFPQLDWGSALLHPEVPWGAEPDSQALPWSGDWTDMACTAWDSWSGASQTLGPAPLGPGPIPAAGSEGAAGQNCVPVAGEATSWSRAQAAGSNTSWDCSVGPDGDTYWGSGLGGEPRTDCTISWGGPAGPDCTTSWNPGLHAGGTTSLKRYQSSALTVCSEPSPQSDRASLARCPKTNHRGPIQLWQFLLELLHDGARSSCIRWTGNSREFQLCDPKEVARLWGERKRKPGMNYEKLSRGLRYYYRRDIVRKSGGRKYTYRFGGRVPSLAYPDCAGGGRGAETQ
Procedure, shortened: as §1

ELF3 = biological target: T5, ELF3 (Homo sapiens, UniProt P78545 1-371); conditions: protein: recombinant; tags: N-terminal GST; dsDNA, one strand shown
T5 sequence: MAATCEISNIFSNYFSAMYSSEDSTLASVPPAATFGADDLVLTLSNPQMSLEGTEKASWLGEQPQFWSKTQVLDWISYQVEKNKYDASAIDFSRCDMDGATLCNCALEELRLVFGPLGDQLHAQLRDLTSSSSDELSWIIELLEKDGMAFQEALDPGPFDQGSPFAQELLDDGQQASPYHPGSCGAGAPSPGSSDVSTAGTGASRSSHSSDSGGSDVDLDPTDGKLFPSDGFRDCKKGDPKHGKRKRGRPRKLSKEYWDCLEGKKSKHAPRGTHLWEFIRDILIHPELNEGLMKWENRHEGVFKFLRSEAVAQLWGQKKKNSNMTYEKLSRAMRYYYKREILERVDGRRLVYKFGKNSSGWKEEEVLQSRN
Procedure, shortened: as §1

CRX = CRX (Homo sapiens, UniProt O43186 1-299); conditions: protein: recombinant; tags: N-terminal GST; dsDNA, one strand shown
Procedure, shortened: as §1

ETV1 = ETV1 (Homo sapiens, UniProt P50549 1-477); conditions: protein: recombinant; tags: N-terminal GST; dsDNA, one strand shown
Procedure, shortened: as §1

ERF = biological target: T6, ERF (Homo sapiens, UniProt P50548 1-548); conditions: protein: recombinant; tags: N-terminal GST; dsDNA, one strand shown
T6 sequence: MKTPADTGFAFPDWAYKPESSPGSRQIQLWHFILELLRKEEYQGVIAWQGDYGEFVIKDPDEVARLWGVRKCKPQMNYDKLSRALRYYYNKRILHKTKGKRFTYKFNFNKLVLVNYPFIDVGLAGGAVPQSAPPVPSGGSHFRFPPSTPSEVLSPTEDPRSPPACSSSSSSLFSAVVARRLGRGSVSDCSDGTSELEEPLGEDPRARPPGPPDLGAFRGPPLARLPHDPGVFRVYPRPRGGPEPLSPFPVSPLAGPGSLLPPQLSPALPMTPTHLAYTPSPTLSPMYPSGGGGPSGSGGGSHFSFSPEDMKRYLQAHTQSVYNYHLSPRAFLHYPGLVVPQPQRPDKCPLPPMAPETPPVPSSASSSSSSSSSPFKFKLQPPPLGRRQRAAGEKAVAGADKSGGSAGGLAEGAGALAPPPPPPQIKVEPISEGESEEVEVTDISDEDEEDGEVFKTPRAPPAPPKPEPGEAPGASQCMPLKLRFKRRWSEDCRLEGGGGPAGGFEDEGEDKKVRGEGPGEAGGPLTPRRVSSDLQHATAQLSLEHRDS
Procedure, shortened: as §1

ETV3L = biological target: T7, ETV3L (Homo sapiens, UniProt Q6ZN32 1-361); conditions: protein: recombinant; tags: N-terminal GST; dsDNA, one strand shown
T7 sequence: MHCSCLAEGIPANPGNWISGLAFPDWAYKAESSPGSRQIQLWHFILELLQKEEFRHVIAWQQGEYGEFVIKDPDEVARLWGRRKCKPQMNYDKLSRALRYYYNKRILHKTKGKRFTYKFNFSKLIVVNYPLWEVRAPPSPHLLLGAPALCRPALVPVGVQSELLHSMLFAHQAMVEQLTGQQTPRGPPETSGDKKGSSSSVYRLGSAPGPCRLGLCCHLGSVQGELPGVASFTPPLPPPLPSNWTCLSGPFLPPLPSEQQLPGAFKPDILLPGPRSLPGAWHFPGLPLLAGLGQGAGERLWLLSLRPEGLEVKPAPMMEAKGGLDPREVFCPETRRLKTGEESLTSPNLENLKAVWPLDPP
Procedure, shortened: as §1

ETS2 = biological target: T8, ETS2 (Homo sapiens, UniProt P15036 1-469); conditions: protein: recombinant; tags: N-terminal GST; dsDNA, one strand shown
T8 sequence: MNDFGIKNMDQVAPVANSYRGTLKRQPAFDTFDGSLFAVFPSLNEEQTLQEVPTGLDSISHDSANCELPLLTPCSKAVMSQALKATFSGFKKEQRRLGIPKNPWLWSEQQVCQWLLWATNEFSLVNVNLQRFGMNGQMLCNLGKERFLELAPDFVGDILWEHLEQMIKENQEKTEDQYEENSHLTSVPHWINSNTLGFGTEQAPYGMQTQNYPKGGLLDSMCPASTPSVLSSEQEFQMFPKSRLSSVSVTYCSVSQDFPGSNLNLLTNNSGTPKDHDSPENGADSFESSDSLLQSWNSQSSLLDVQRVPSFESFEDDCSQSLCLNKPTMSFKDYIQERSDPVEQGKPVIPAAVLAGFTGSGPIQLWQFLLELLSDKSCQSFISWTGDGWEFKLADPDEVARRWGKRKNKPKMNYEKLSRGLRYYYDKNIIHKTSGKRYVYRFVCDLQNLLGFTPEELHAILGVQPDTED
Procedure, shortened: as §1

SPDEF = biological target: T9, SPDEF (Homo sapiens, UniProt O95238 1-335); conditions: protein: recombinant; tags: N-terminal GST; dsDNA, one strand shown
T9 sequence: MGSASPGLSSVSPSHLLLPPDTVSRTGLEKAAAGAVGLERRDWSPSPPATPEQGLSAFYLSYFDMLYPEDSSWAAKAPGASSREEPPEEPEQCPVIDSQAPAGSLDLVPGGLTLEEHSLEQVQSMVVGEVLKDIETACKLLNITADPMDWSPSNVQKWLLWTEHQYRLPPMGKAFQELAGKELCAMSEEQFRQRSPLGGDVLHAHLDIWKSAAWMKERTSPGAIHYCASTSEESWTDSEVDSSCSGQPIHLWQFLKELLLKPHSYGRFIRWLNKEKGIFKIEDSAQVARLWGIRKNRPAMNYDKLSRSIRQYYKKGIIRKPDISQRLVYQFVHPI
Procedure, shortened: as §1

ETV7 = biological target: T10, ETV7 (Homo sapiens, UniProt Q9Y603 1-341); conditions: protein: recombinant; tags: N-terminal GST; dsDNA, one strand shown
T10 sequence: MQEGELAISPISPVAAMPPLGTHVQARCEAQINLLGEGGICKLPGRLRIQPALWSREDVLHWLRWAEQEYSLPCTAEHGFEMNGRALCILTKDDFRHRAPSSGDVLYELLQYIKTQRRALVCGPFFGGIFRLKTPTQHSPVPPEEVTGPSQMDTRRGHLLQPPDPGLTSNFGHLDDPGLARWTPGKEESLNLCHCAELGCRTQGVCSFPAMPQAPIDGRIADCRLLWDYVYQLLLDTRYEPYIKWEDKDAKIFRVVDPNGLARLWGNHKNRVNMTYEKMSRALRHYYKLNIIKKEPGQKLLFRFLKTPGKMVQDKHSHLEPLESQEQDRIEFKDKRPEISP
Procedure, shortened: as §1

ELF5 = biological target: T11, ELF5 (Homo sapiens, UniProt Q9UKW6-2 1-255); conditions: protein: recombinant; tags: N-terminal GST; dsDNA, one strand shown
T11 sequence: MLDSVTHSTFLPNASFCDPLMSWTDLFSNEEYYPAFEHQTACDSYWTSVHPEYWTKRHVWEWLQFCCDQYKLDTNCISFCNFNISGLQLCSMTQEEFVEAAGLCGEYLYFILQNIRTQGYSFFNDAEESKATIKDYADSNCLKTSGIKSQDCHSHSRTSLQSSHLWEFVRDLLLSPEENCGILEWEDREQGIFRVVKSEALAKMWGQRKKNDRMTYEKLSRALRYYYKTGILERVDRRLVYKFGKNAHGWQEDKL
Procedure, shortened: as §1

ETV3 = biological target: T12, ETV3 (Homo sapiens, UniProt P41162-2 1-143); conditions: protein: recombinant; tags: N-terminal GST; dsDNA, one strand shown
T12 sequence: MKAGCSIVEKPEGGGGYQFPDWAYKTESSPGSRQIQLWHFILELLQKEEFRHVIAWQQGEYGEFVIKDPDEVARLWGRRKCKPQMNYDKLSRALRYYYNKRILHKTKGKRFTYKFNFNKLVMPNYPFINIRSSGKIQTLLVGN
Procedure, shortened: as §1

ETV6 = ETV6 (Homo sapiens, UniProt P41212 1-452); conditions: protein: recombinant; tags: N-terminal GST; dsDNA, one strand shown
Procedure, shortened: as §1

HSF1, sequence (Q00613 whole entry): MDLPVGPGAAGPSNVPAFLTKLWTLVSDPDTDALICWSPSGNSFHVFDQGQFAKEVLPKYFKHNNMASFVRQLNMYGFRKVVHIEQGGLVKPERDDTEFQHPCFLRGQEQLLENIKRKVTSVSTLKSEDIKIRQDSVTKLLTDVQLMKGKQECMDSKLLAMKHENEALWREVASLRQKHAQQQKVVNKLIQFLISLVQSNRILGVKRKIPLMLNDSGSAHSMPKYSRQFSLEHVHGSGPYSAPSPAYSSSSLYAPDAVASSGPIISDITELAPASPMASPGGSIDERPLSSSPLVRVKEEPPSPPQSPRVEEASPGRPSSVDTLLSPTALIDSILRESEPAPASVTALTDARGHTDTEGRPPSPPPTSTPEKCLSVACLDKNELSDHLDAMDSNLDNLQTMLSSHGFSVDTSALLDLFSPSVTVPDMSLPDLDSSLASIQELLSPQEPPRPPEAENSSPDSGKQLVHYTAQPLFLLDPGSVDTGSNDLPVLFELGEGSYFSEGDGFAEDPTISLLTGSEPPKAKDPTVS
ELF4, sequence (Q99607 whole entry): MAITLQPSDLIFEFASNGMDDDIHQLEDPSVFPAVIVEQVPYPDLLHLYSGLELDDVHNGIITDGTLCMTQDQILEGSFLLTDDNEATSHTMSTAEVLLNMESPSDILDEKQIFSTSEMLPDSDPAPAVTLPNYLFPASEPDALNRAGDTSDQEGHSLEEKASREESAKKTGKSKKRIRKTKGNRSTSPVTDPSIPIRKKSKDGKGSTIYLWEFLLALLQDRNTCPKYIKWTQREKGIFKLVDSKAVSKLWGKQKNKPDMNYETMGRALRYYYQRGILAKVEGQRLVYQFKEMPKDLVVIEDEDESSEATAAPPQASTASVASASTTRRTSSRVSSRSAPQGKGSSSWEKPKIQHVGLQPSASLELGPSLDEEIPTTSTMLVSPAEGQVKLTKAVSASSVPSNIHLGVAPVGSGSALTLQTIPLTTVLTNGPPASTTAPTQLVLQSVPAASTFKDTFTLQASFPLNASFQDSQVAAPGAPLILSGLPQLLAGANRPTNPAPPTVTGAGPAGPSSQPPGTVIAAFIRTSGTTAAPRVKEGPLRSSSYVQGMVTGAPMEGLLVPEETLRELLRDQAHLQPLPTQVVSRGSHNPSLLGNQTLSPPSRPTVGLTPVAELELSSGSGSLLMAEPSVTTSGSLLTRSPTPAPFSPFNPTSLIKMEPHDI
ETV5, sequence (P41161 whole entry): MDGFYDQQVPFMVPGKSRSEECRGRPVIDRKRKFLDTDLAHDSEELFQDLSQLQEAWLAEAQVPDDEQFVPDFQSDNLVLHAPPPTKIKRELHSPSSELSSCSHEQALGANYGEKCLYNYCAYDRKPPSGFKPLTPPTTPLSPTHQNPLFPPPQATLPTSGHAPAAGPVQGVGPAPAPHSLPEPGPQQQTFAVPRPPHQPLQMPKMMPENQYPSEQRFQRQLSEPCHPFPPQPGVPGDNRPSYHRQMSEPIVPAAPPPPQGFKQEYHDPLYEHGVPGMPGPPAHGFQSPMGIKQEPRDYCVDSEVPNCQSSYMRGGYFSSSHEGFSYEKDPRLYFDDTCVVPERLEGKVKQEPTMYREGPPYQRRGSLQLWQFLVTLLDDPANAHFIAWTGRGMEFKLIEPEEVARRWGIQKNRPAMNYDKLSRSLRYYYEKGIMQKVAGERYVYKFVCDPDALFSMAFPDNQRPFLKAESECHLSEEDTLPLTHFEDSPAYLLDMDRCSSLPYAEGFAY
ETV1, sequence (P50549 whole entry): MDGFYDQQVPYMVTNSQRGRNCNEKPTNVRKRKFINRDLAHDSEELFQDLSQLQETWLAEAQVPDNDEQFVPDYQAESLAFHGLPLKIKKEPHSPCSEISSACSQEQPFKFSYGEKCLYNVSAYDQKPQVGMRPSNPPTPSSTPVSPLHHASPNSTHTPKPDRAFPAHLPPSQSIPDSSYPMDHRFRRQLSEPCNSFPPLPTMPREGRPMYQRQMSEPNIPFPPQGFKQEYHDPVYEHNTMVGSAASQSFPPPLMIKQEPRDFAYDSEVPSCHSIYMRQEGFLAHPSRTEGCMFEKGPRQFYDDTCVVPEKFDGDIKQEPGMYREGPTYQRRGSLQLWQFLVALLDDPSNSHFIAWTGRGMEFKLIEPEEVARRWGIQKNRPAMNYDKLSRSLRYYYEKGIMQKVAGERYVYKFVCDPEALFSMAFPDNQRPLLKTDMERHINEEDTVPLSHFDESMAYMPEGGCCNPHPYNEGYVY
CRX, sequence (O43186 whole entry): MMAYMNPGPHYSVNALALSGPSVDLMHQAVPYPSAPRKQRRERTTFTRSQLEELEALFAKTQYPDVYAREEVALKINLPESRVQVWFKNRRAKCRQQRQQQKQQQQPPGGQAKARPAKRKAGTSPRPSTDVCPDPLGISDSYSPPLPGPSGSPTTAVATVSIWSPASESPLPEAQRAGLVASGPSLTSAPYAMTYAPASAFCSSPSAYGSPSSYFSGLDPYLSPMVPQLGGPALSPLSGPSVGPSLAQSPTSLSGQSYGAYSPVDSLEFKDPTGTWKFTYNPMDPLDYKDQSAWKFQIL
ETV6, sequence (P41212 whole entry): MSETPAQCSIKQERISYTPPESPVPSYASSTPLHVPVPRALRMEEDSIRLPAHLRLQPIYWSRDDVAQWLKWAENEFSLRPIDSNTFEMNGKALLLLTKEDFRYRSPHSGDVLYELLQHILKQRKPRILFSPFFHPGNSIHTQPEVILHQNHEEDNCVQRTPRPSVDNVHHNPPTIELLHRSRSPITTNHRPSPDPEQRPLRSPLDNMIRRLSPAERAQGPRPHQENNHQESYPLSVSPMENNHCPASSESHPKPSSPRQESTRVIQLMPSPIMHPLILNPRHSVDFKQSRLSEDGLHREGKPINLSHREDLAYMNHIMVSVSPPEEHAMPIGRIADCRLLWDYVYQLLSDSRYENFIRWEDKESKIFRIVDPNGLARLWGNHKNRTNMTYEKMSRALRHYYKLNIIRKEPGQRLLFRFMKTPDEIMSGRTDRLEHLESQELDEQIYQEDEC

## TACGTA
FEV
  binding signal: 1.27 fold enrichment (6-mer frequency, TF over GST control)
ETV5
  binding signal: 1.37 fold enrichment (6-mer frequency, TF over GST control)
HSF1
  binding signal: 1.23 fold enrichment (6-mer frequency, TF over GST control)
SPIC
  binding signal: 1.27 fold enrichment (6-mer frequency, TF over GST control)
ELF4
  binding signal: 1.33 fold enrichment (6-mer frequency, TF over GST control)
ELK4
  binding signal: 1.3 fold enrichment (6-mer frequency, TF over GST control)
ETV2
  binding signal: 1.33 fold enrichment (6-mer frequency, TF over GST control)
ELF3
  binding signal: 1.4 fold enrichment (6-mer frequency, TF over GST control)
CRX
  binding signal: 1.49 fold enrichment (6-mer frequency, TF over GST control)
ETV1
  binding signal: 1.4 fold enrichment (6-mer frequency, TF over GST control)
ERF
  binding signal: 1.3 fold enrichment (6-mer frequency, TF over GST control)
ETV3L
  binding signal: 1.38 fold enrichment (6-mer frequency, TF over GST control)
ETS2
  binding signal: 1.42 fold enrichment (6-mer frequency, TF over GST control)
SPDEF
  binding signal: 1.35 fold enrichment (6-mer frequency, TF over GST control)
ETV7
  binding signal: 1.15 fold enrichment (6-mer frequency, TF over GST control)
ELF5
  binding signal: 1.31 fold enrichment (6-mer frequency, TF over GST control)
ETV3
  binding signal: 1.37 fold enrichment (6-mer frequency, TF over GST control)
ETV6
  binding signal: 1.32 fold enrichment (6-mer frequency, TF over GST control)
